{"source": "PubChem BioAssay AID1347420", "about": "(Sanford-Burnham Center for Chemical Genomics, 2020)", "note": "In all, about 1,300 compounds went through this assay and about 980 (75%) were called active. Another 4% or so got no clear call; they are omitted. This is one part of the list. Unmarked numbers belong to inactive results.", "data": [{"biological_target": "Sulfhydryl oxidase 1 (Homo sapiens) (UniProt O00391)", "sequence (O00391 whole entry, looked up)": "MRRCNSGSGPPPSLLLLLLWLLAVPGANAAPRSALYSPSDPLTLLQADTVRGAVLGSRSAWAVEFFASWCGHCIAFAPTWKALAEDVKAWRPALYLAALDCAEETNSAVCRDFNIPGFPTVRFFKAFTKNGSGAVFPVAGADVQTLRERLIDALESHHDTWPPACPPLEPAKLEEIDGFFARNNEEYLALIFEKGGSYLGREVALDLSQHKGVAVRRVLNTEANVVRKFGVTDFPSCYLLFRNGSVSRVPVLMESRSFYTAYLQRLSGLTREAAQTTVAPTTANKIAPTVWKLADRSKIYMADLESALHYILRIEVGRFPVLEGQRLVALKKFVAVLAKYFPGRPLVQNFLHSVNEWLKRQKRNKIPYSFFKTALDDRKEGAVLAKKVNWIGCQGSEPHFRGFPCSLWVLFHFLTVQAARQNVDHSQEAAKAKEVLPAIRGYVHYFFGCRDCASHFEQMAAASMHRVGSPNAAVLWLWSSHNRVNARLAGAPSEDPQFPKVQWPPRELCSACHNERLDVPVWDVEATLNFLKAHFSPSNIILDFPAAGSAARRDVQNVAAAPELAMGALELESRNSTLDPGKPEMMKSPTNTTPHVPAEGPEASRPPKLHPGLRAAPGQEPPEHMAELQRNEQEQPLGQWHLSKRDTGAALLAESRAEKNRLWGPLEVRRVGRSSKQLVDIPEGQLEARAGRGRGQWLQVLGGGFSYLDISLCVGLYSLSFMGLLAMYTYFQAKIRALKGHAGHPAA", "experiment": "inhibition of human sulfhydryl oxidase QSOX1 – biochemical, HyperBlu H2O2 luminescence, HTS, primary screen (AID 1347420); note: values above 100% were filed as inconclusive", "details": "recombinant QSOX1, HyperBlu H2O2 luminescence, at 12.5 µM, hits give high values; active = any value above zero unless noted", "values": [{"smiles": "CC[C@@H](CO)NC(=O)[C@@H]1C=C2c3cccc4c3c(cn4C)C[C@H]2N(C)C1", "inhibition": "9.7% [setting not given] (active)"}, {"smiles": "O=C(O)[C@@H]1CCN1", "inhibition": "18.9% (active)"}, {"smiles": "C[C@H]1C2Cc3ccc(O)cc3C1(C)CCN2CC1CC1", "note": "(some centres not stated)", "inhibition": "26.8% [setting not given] (active)"}, {"smiles": "NC(=NCCC[C@H](N)C(=O)O)N[N+](=O)[O-]", "inhibition": "7.4% (active)"}, {"smiles": "COc1ccc2c(c1)c(CCN1CCOCC1)c(C)n2C(=O)c1cccc(Cl)c1Cl", "inhibition": "-15.7%"}, {"smiles": "NCC1(CC(=O)O)CCCCC1", "inhibition": "4.2% [setting not given] (active)"}, {"smiles": "C[C@@H](N)Cc1cnc[nH]1", "inhibition": "21.1% (active)"}, {"smiles": "NC(Cn1oc(=O)[nH]c1=O)C(=O)O", "note": "(configuration not stated)", "inhibition": "-10.8%"}, {"smiles": "O=C(CCCN1CCC2(CC1)C(=O)NCN2c1ccccc1)c1ccc(F)cc1", "inhibition": "7.6% [setting not given] (active)"}, {"smiles": "Cc1c2ccncc2c(C)c2c1[nH]c1ccccc12", "inhibition": "78.9% [setting not given] (active)"}, {"smiles": "CCCCCCCCCCCCCC(=O)O[C@@H]1[C@@H](C)[C@@]2(O)[C@@H](C=C(CO)C[C@@]3(O)C(=O)C(C)=C[C@@H]23)C2C(C)(C)[C@@]21OC(C)=O", "note": "(some centres not stated)", "inhibition": "-11.5%"}, {"smiles": "CO[C@H]1CC=C2CCN3CCC4=C(CC(=O)OC4)[C@]23C1", "inhibition": "0.7% (active)"}, {"smiles": "COc1ccc(C(=O)N2CCCC2=O)cc1", "inhibition": "20.3% [setting not given] (active)"}, {"smiles": "NC(=O)c1ccc(OCC(O)CN2CC=C(c3ccc(F)cc3)CC2)cc1", "note": "(configuration not stated)", "inhibition": "-3.1%"}, {"smiles": "CC12NC(Cc3ccccc31)c1ccccc12", "note": "(configuration not stated)", "inhibition": "3.8% [setting not given] (active)"}, {"smiles": "CN1C[C@H](CNC(=O)OCc2ccccc2)C[C@@H]2c3cccc4c3c(cn4C)C[C@H]21", "inhibition": "6.1% [setting not given] (active)"}, {"smiles": "C[C@]12CCC3C(CC[C@H]4C[C@H](O)CC[C@]34C)C1CC[C@@H]2C(=O)CO", "note": "(some centres not stated)", "inhibition": "5.6% (active)"}, {"smiles": "NC(=O)c1cc(N2CC2)c([N+](=O)[O-])cc1[N+](=O)[O-]", "inhibition": "15.2% (active)"}, {"smiles": "Oc1ccc2c3c1O[C@H]1c4[nH]c5c(c4C[C@@]4(O)[C@@H](C2)N(CC2CC2)CC[C@]314)C[C@@]1(O)[C@H]2Cc3ccc(O)c4c3[C@@]1(CCN2CC1CC1)[C@H]5O4", "inhibition": "25.2% (active)"}, {"smiles": "Cc1nccc2c1[nH]c1ccccc12", "inhibition": "8.6% [setting not given] (active)"}, {"smiles": "CCNC(=O)[C@H]1O[C@@H](n2cnc3c(N)ncnc32)C(O)[C@H]1O", "note": "(some centres not stated)", "inhibition": "1.2% (active)"}, {"smiles": "Cc1[nH]c2ccc(O)cc2c1CCN", "inhibition": "79.3% [setting not given] (active)"}, {"smiles": "NC(=O)CI", "inhibition": "-4.6%"}, {"smiles": "Cc1o[nH]c(=O)c1CC(N)C(=O)O", "note": "(configuration not stated)", "inhibition": "11.9% (active)"}, {"smiles": "CC(O)(CS(=O)(=O)c1ccc(F)cc1)C(=O)Nc1ccc(C#N)c(C(F)(F)F)c1", "note": "(configuration not stated)", "inhibition": "13.7% [setting not given] (active)"}, {"smiles": "CN(C(=O)Cc1ccc(Cl)c(Cl)c1)C(CN1CCCC1)c1cccc(OCC(=O)O)c1", "note": "(configuration not stated)", "inhibition": "-2.6%"}, {"smiles": "CC(Cc1ccc(OCC(=O)O)cc1)NCC(O)c1cccc(Cl)c1", "note": "(configuration not stated)", "inhibition": "10.8% (active)"}, {"smiles": "CCN1C[C@@]2(COC)C3[C@@H](OC)C4[C@@H]1C3([C@@H]1C[C@@]3(O)[C@H](OC(=O)c5ccccc5)[C@@H]1[C@]4(OC(C)=O)[C@@H](O)[C@@H]3OC)[C@H](OC)C[C@H]2O", "inhibition": "4.1% (active)"}, {"smiles": "CCn1cnc2c(Nc3cccc(Cl)c3)nc(N[C@@H]3CCCC[C@@H]3N)nc21", "inhibition": "10.8% (active)"}, {"smiles": "OCc1cnc[nH]1", "inhibition": "3.5% (active)"}, {"smiles": "CNc1ccc2oc(C[C@H]3O[C@@]4(CC[C@H]3C)O[C@H]([C@H](C)C(=O)c3ccc[nH]3)[C@H](C)C[C@H]4C)nc2c1C(=O)O", "inhibition": "30.5% [setting not given] (active)"}, {"smiles": "N[C@@H](CCl)C(=O)O", "inhibition": "8.8% (active)"}, {"smiles": "Cn1cnc(CCN)c1", "inhibition": "10.9% (active)"}, {"smiles": "CN1CCc2cccc(Cl)c2CC1", "inhibition": "1.7% (active)"}, {"smiles": "NC(C(=O)O)c1cc(=O)[nH]o1", "note": "(configuration not stated)", "inhibition": "4.7% (active)"}, {"smiles": "NC(=O)CN1CCCC1=O", "inhibition": "1% [setting not given] (active)"}, {"smiles": "CC(C)(C)NCC(O)c1ccccc1Cl", "note": "(configuration not stated)", "inhibition": "6.8% (active)"}, {"smiles": "C=CCN1CC[C@]23c4c5ccc(O)c4O[C@H]2/C(=N/NC(=O)c2ccccc2)CC[C@@]3(O)[C@H]1C5", "inhibition": "24.9% [setting not given] (active)"}, {"smiles": "CC1(C(=O)O)C2CCC(O2)C1(C)C(=O)O", "note": "(configuration not stated)", "inhibition": "-0.6%"}, {"smiles": "C[C@@H]1O[C@@H](O[C@H]2C[C@@H](O)[C@]3(CO)[C@H]4[C@H](O)C[C@]5(C)[C@@H](C6=CC(=O)OC6)CC[C@]5(O)[C@@H]4CC[C@]3(O)C2)[C@H](O)[C@H](O)[C@H]1O", "inhibition": "2.5% [setting not given] (active)"}, {"smiles": "O=C(O)c1cc[c]([Hg][Cl])cc1", "inhibition": "1% (active)"}, {"smiles": "NC1CC1c1ccccc1", "note": "(configuration not stated)", "inhibition": "14.9% (active)"}, {"smiles": "c1ccc(C2CC2)c(OCC2=NCCN2)c1", "inhibition": "21.8% (active)"}, {"smiles": "O=c1[nH]c2ccccc2n1CCCN1CCC(n2c(=O)[nH]c3cc(Cl)ccc32)CC1", "inhibition": "4.5% [setting not given] (active)"}, {"smiles": "O=C1/C(=C/c2ccccc2)C[C@@]2(O)[C@H]3Cc4ccc(O)c5c4[C@@]2(CCN3CC2CC2)[C@H]1O5", "inhibition": "32.8% [setting not given] (active)"}, {"smiles": "COC[C@H]1OC(=O)c2coc3c2[C@@]1(C)C1=C(C3=O)C2CCC(=O)[C@@]2(C)C[C@H]1OC(C)=O", "note": "(some centres not stated)", "inhibition": "49.7% (active)"}, {"smiles": "Cc1cccc(C)c1NC(=O)CN1CCCC1=O", "inhibition": "13.4% [setting not given] (active)"}, {"smiles": "O=C1C=CC(=O)C=C1", "inhibition": "16.8% (active)"}, {"smiles": "COC(=O)C1=CCCN(C)C1", "inhibition": "0.6% [setting not given] (active)"}, {"smiles": "CCCN1CCC[C@H](c2cccc(O)c2)C1", "inhibition": "10.7% (active)"}, {"smiles": "Clc1cnc(Oc2ccc(Oc3ncc(Cl)cc3Cl)cc2)c(Cl)c1", "inhibition": "10.6% [setting not given] (active)"}, {"smiles": "CCCCC/C=C\\C/C=C\\C/C=C\\C/C=C\\CCCC(=O)NCC(=O)O", "inhibition": "3.4% (active)"}, {"smiles": "CN[C@@H]1C[C@@H](c2ccc(Cl)c(Cl)c2)c2ccccc21", "inhibition": "3.8% (active)"}, {"smiles": "O=C1CC[C@@]2(O)C3Cc4ccc(O)c5c4C2(CCN3CC2CC2)[C@H]1O5", "note": "(some centres not stated)", "inhibition": "16.8% [setting not given] (active)"}, {"smiles": "NC(CCCCCP(=O)(O)O)C(=O)O", "note": "(configuration not stated)", "inhibition": "-4.7%"}, {"smiles": "CC(=O)OCC1=C(C(=O)O)N2C(=O)[C@@H](NC(=O)CCC[C@@H](N)C(=O)O)[C@H]2SC1", "inhibition": "-10.7%"}, {"smiles": "COc1ccc2c(c1)C13CCCCC1C(C2)N(C)CC3", "note": "(configuration not stated)", "inhibition": "11.3% [setting not given] (active)"}]}]}
